Data from PubChem BioAssay (Tox21).
Inconclusive results are not listed. Values without a mark were called inactive. Activity calls are given as the source filed them. Calls come from the whole dose curve.

Molecular target: Acetylcholinesterase (Homo sapiens) (UniProt P22303)
Assay: Acetylcholinesterase (AChE) small molecule antagonists: fluorescence cell-based qHTS assay (AID 1347398); note: nearly all actives have a fitted effect of over 50% in size
Conditions: SH-SY5Y cells; Potency: AChE activity; outcome: AChE activity; series mostly up to 115 µM; activity change, negative = inhibition: at the top concentration
Procedure, shortened: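 Thiocholine generated from acetylthiocholine by SH-SY5Y cell AChE is detected with Thiolite Green (Ex/Em 490/520 nm) after 40 min at room temperature, following 30 min compound pretreatment at 37 C.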
% is set by controls: 0 for no effect and ±100 for the full control effect.

Sequence of Acetylcholinesterase (Homo sapiens) (P22303 whole entry, looked up): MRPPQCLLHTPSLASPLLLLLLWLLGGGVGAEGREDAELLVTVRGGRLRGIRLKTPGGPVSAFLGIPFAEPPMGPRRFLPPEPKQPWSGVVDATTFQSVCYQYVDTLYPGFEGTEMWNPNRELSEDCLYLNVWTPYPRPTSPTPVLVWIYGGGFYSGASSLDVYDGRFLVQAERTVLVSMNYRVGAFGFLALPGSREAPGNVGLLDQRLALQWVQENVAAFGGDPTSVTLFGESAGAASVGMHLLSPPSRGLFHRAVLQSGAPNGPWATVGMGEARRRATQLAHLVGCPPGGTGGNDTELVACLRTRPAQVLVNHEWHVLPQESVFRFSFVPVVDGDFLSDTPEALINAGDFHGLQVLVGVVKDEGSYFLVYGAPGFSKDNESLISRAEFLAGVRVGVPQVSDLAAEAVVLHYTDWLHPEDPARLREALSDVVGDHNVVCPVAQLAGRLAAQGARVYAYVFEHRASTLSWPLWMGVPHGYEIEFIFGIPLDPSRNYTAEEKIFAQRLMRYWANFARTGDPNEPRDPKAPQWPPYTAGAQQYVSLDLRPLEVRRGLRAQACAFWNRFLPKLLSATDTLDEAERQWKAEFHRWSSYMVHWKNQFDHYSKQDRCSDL

| Structure (SMILES) | activity change, negative = inhibition | Potency |
| --- | --- | --- |
| CCCCCCOC(=O)CCCCCCCC(=O)OCCCCCC | -4.32% |  |
| C[N+](C)(C)CC(O)CCl (stereo unspecified) | -0.257% |  |
| CC(C)(C)c1n[nH]c(=S)n(N)c1=O | -8.57% |  |
| O=[N+]([O-])c1cccc(Cl)c1 |  | inactive |
| CN(C)c1ccc(C2(c3ccc(N(C)C)cc3)OC(=O)c3cc(N(C)C)ccc32)cc1 | -0.723% |  |
| Nc1c(CC(=O)O)cccc1C(=O)c1ccc(Br)cc1 | 19.6% [at 53.7 µM] |  |
| CC1CCCCC1 | 2.45% |  |
| O=C(Nc1ccccc1)OCC(CN1CCCCC1)OC(=O)Nc1ccccc1 (stereo unspecified) | -12% [at 53.7 µM] |  |
| CCOC=C(C(=O)OCC)C(=O)OCC | 2.38% |  |
| Cc1cn([C@@H]2O[C@H](CO)[C@@H](O)[C@@H]2F)c(=O)[nH]c1=O | 4.84% [at 53.7 µM] |  |
| CCCCOC(=O)[C@H](C)O | -0.444% |  |
| COc1cc2c(c(OC)c1OC)-c1ccc(OC)c(=O)cc1[C@@H](NC(C)=O)CC2 |  | inactive |
| Nc1ccc(S(=O)(=O)Nc2ccnn2-c2ccccc2)cc1 | 5.71% [at 23.8 µM] |  |
| CN(C)[C@@H]1C(=O)C(C(=O)NCN2CCCC2)=C(O)[C@@]2(O)C(=O)C3=C(O)c4c(O)cccc4[C@@](C)(O)C3C[C@@H]12 (stereo partly specified) | 2.98% [at 53.7 µM] |  |
| Nc1ccncc1N | -9.36% [at 53.7 µM] |  |
| CC(=O)c1ccc2ccccc2c1 | 2.2% |  |
| C#C[C@]1(O)CC[C@H]2[C@@H]3CCc4cc(OC)ccc4[C@H]3CC[C@@]21C |  | inactive |
| CCCOC(=O)CCCCC(=O)OCCC | 2.75% |  |
| Cc1ncc(CO)c(C=O)c1O | 5.81% [at 53.7 µM] |  |
| CNC1CCCN(c2c(F)cc3c(=O)c(C(=O)O)cn(C4CC4)c3c2OC)C1 (stereo unspecified) | 3.11% [at 53.7 µM] |  |
| Clc1ccc2c(Cl)ccnc2c1 | -14.9% |  |
